The values that follow come from publication PMC5540273 (PLoS ONE, 2017).

SMILES strings stand for the structures.

Among the test systems are INSRR; INSR; IRAK1; IRAK3; IRAK4; ITK.
Common to all, as to details: concentration: 1 μM,replicates: in singlicate; n = 1
The subject of another test is T1, IKK-alpha.
T1 construct: gene CHUK

Another test has as its system T2, IKK-beta.
T2 construct: gene IKBKB

The next test concerns T3, IKK-epsilon.
T3 construct: gene IKBKE

Test [1] concerns JAK1(JH1domain-catalytic).
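Note: KINOMEscan kinase panel screen.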

For `NC(=O)c1cc(-c2ccccc2)cc2c(C3CCNCC3)c[nH]c12` [GSK301362], the “%Inh” value in the test with IKK-alpha is 54%; with IKK-beta, 98%; with IKK-epsilon, 20%; in the test on INSRR it was 2%; in the test on INSR, 0%; in the test on IRAK1, 35%. The “%Inh” value stood at 19% in the test on IRAK3, 28% in the test on IRAK4, 19% with ITK and 18% in test [1].

As for `CN(C)CCOc1ccc(-c2cc(-c3c[nH]nc3-c3ccccn3)ccn2)cc1` [GW835314], the “%Inh” value was found to be 0% with IKK-alpha; 0% in the test with IKK-beta; 0% in the test on IKK-epsilon; 14% in the test with INSRR; 23% with INSR; 9% with IRAK1. The “%Inh” value in the test on IRAK3 is given as 18%; in the test on IRAK4 it was 12%; in the test on ITK, 15%; in test [1] it was 0%.

As to `C[C@@H](Oc1cc(-c2cnn(C3CCNCC3)c2)cnc1N)c1c(Cl)ccc(F)c1Cl`, the “%Inh” value in the test on IKK-alpha was 17%; in the test with IKK-beta it was 30%; in the test on IKK-epsilon, 70%; in the test on INSRR, 50%; with INSR it was 68%; with IRAK3 it was 99.5%. The “%Inh” value in the test on IRAK4 turned out to be 0%; with ITK it was 3%; in test [1], 58%.

`C[C@@H]1CCN(C(=O)CC#N)C[C@@H]1N(C)c1ncnc2[nH]ccc12`: the “%Inh” value was 0% in the test with IKK-alpha; 0% in the test with IKK-beta; 4% in the test with IKK-epsilon; 0% with INSRR; 0% in the test on INSR; 0% with IRAK1. The “%Inh” value with IRAK3, in the test on IRAK4 and in the test with ITK was 0% in each case.

Turning to `CC(C)N1C(=O)Cc2cc(Nc3ncc(C(F)(F)F)c(NCc4cccc(S(C)(=O)=O)c4)n3)ccc21`, the “%Inh” value in the test on IKK-alpha came out at 20%; in the test on IKK-beta, 26%; in the test on IKK-epsilon it was 70%; with INSRR, 15%; in the test on INSR, 44%; with IRAK1, 37%. The “%Inh” value in the test with IRAK3 was 7%; in the test with IRAK4 it was 9%; in the test with ITK it was 8%; in [1], 48%.

For the compound `O=C(NCCNc1ccnc(NCc2ccc(F)cc2)n1)c1cc2ccccc2s1` [GSK1379944], the “%Inh” value with IKK-alpha is given as 0%; with IKK-beta, 83%; with IKK-epsilon it was 26%; with INSRR, 0%; with INSR, 2%; in the test on IRAK1, 83%. For the same compound, the “%Inh” value in the test on IRAK3 was 17%; in the test with IRAK4, 18%; in the test on ITK, 17%; in test [1], 0%.

Take `Cc1occc1-c1nc(N)c(OC[C@@H](N)Cc2c[nH]c3ccccc23)cc1-c1cc2c(C)n[nH]c2cn1` [GSK1660450]: the “%Inh” value with IKK-alpha came to 0%; with IKK-beta it was 9%; in the test on IKK-epsilon it was 0%; in the test on INSRR, 0%; in the test on INSR, 0%; in the test with IRAK1 it was 12%. Further, the “%Inh” value was found to be 12% with IRAK3, 1% in the test with IRAK4, 13% with ITK and 0% in test [1].

For the compound `C[C@H]1Oc2cc(cnc2N)-c2c(nn(C)c2C#N)CN(C)C(=O)c2ccc(F)cc21`, the “%Inh” value in the test with IKK-alpha stood at 0%; in the test with IKK-beta it was 0%; with IKK-epsilon it was 0%; in the test on INSRR, 13%; in the test with INSR, 0%; in the test with IRAK1, 2%. The “%Inh” value was 13% in the test on IRAK3, 0% with IRAK4, 10% in the test on ITK and 10% in test [1].

With `COc1ccc(C[C@@H](CN)NC(=O)c2cc(Br)c(-c3ccnc4[nH]ccc34)s2)cc1.Cl.Cl` [GSK1389063], the “%Inh” value in the test with IKK-alpha is on record as 52%; with IKK-beta it was 83%; in the test on IKK-epsilon, 26%; in the test on INSRR, 0%; in the test on INSR, 9%; in the test with IRAK1 it was 83%. For the same compound, the “%Inh” value with IRAK3 is 37%; with IRAK4, 32%; with ITK, 22%; in test [1], 67%.

For the compound `Cl.Oc1cc(-c2nc(-c3ccccc3)[nH]c2-c2ccncc2)ccc1Cl` [SB-386023], the “%Inh” value in the test on IKK-alpha amounted to 0%; with IKK-beta it was 8%; in the test on IKK-epsilon, 0%; with INSRR, 0%; in the test with INSR, 3%; with IRAK1 it was 0%. Also, the “%Inh” value with IRAK3 is recorded as 0%; in the test with IRAK4, 0%; with ITK, 10%; in test [1], 0%.

`Cl.Cl.NC[C@H](CC1CCCCC1)NC(=O)c1cc(Br)c(-c2ccnc3[nH]ccc23)s1` [GSK1581427]: the “%Inh” value with IKK-alpha stood at 27%; with IKK-beta, 45%; in the test on IKK-epsilon, 0%; in the test with INSRR, 0%; in the test on INSR it was 0%; in the test with IRAK1, 38%. Moreover, the “%Inh” value in the test with IRAK3 worked out at 0%; in the test on IRAK4, 25%; in the test with ITK, 12%; in test [1], 22%.

As to `O=C(NCCCN1CCOC1=O)c1cnc(NCc2cc(Cl)ccc2Cl)nc1NC1CCCC1`, the “%Inh” value in the test with IKK-alpha is listed as 0%; in the test on IKK-beta it was 16%; in the test with IKK-epsilon it was 13%; in the test on INSRR, 9%; in the test with INSR it was 0%; in the test with IRAK1, 23%. The “%Inh” value was 0% in the test with IRAK3, 6% in the test with IRAK4, 18% in the test on ITK and 0% in test [1].

With `Cc1ccc(-n2nc(C(C)(C)C)cc2NC(=O)Nc2ccc(OCCN3CCOCC3)c3ccccc23)cc1` [GW839464], the “%Inh” value in the test on IKK-alpha amounted to 29%; in the test with IKK-beta, 0%; in the test with IKK-epsilon it was 0%; in the test with INSRR it was 0%; with INSR it was 0%; with IRAK1 it was 0%. Besides, the “%Inh” value with IRAK3 worked out at 27%; in the test with IRAK4, 0%; with ITK, 18%; in test [1] it was 0%.
